Vaccinia Venus – inhibitors of vaccinia virus (Venus reporter); Vaccinia virus Venus reporter expression, fluorescence; Potency, µM (doses to about 36.5 µM), inactives show at the highest dose activity change, negative = inhibition, usual class: inhibitors; hit rate 0.46% among 330,000; AID 720580; calls by dose curve; tested in A549 cells; note: nearly all actives have a fitted effect of over 30% in size
Vaccinia mCherry – inhibitors of vaccinia virus infection (mCherry reporter signal); Vaccinia virus mCherry reporter infection, fluorescence; Potency, µM (top dose mostly 36.5 µM), inactives show top-dose activity change, negative = inhibition, usual class: inhibitors; hit rate 0.63% among 310,000; AID 720579; calls by dose curve; tested in A549 cells; note: nearly all actives have a fitted effect of over 35% in size
FMDV inh – blocks foot and mouth disease virus. FMDV antiviral cell-based qHTS. Potency, µM (doses to about 57.9 µM), without a hit: at the highest dose activity change, negative = inhibition, most hits filed as inhibitors. hit rate 1.2% among 410,000. AID 1159524; calls by dose curve; tested in HEK293T cells; note: read-out not given here; nearly all actives have a fitted effect of over 45% in size
Lassa entry inh – inhibitors of Lassa virus binding or cell entry; hit rate 1.2% among 300,000; Potency, µM (titrated, usually from 37.9 µM), inactives show at the top dose activity change, negative = inhibition, most hits filed as inhibitors; AID 540256; Lassa virus pseudotype entry inhibition, cell reporter; calls by dose curve; tested in HEK293 cells; note: nearly all actives have a fitted effect of over 50% in size
HCV inh – blocks hepatitis C virus; Potency, µM (doses to about 41.8 µM), without a hit: top-dose activity change, negative = inhibition, hits mostly inhibitors; Huh7.5.1 HCVcc-Cre infection, luciferase reporter, 44 h; AID 651820; hit rate 3.4% among 340,000; active = well fitted inhibition curve with a large enough effect; inconclusive = small, poorly fitted or top-dose-only effect, or another doubt; inactive = no such curve, though single readings can be large or run the other way
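Cells (1,000/well) were plated 4 h before compound, then infected with HCVcc-Cre virus (~0.5 moi). After 44 h further culture, infection was read as luciferase luminescence following a 15 min substrate incubation at room temperature.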
Marburg entry inh – Marburg virus entry inhibition; Marburg virus pseudotyped entry inhibition, cell reporter; Potency, µM (top dose mostly 37.8 µM), for inactives: at the highest dose activity change, negative = inhibition, hits mostly inhibitors; hit rate 1.8% among 300,000; calls by dose curve; tested in HEK293 cells
* hit, by the source's call; i = inactive; ? = inconclusive; / = not tested or not shown; [ ] = another dose, or the depositor's remark. The list is not random: actives were taken first. Their share in the collection is about 5.3%. % is set by controls: 0 for no effect and ±100 for the full control effect; potency is the fitted concentration of half-maximal effect.

SMILES	Vaccinia Venus	Vaccinia mCherry	FMDV inh	Lassa entry inh	HCV inh	Marburg entry inh
O=C(CN1CCN(c2ccc(O)cc2)CC1)Nc1ccc2c(c1)OCCCO2	/	/	?	/	6.31µM*	/
O=C(COc1ccc2ccc(=O)oc2c1)Nc1cccc(S(=O)(=O)N2CCCCC2)c1	-7.3%	-24.1%	14.1µM*	5.5%	?	-7.2%
COc1ccc(NC(=O)COc2ccccc2C#N)c(S(=O)(=O)N2CCCCC2)c1	?	/	-22.3%	?	10µM*	?
Cc1ccc(S(=O)(=O)N(CC(=O)Nc2cccc(N(C)S(C)(=O)=O)c2)c2ccc(Cl)c(Cl)c2)cc1	-26.7%	-22.1%	/	?	?	16.4µM*
O=C(NCc1cccc(F)c1)c1cccc(OC2CCN(C(=O)C3CC3)CC2)c1	?	-8.0%	28.2µM*	-28.8%	/	?
CCOC(=O)c1c(C)[nH]c(C(=O)OCc2ccccc2)c1C	-17.1%	-8.0%	22.9%	?	/	?
COc1ccc([C@]23Cc4ccccc4[C@H](O2)C2=C(O3)C(=O)c3ccccc3C2=O)cc1	/	/	/	/	/	10.6%[14.2 µM]
COc1ccc(CCNC(=O)c2ccc3c(c2)N(Cc2ccc(F)cc2)CCS3)c(OC)c1	-15.2%	-8.6%	-16.4%	-29.8%[46.1 µM]	?	7.94µM*
C[C@H]1O[C@@H](O[C@H]2[C@@H](O)C[C@H](O[C@H]3[C@@H](O)C[C@H](O[C@H]4CC[C@@]5(C)[C@H](CC[C@@H]6[C@@H]5C[C@@H](O)[C@]5(C)[C@@H](C7=CC(=O)OC7)CC[C@]65O)C4)O[C@@H]3C)O[C@@H]2C)C[C@H](O)[C@@H]1O	0.282µM*	?	?	0.146µM*	?	0.13µM*
O=C(CN1CCN(c2ccc(O)cc2)CC1)Nc1cc(S(=O)(=O)N2CCCC2)ccc1Cl	/	/	-4.3%	/	?	/
O=C(CSc1nc(-c2cccs2)cc(C(F)(F)F)n1)Nc1cc(OCC(F)(F)F)cc([N+](=O)[O-])c1	-29.8%	-5.7%	?	?	?	7.08µM*
Cc1ccc(CNC(=O)c2ccc(N3CCC4(CC3)CC(c3cccc(Br)c3)=NO4)c([N+](=O)[O-])c2)cc1	-9.4%	0.7%	-16.4%	/	-17.8%	/
Cn1nnnc1Sc1ncnc2scc(-c3ccc([N+](=O)[O-])cc3)c12	/	/	11.2µM*	/	/	/
COc1ccc(-c2csc(NC(=O)C3CCCCN3S(=O)(=O)c3ccccc3)n2)cc1 (stereo not given)	?	/	-63.0%	15.8µM*	?	?
CCOc1ccc2c(c1)c(=O)c(C(=O)c1ccc(CC)cc1)cn2CC(=O)Nc1cccc(Cl)c1	-21.6%	-21.1%	-6.5%	9.2%[46.1 µM]	/	6.7%[46.1 µM]
CC(=O)C1=C(C)NC(SCC(=O)c2ccc(Cl)cc2Cl)=C(C#N)C1c1ccco1 (stereo not given)	-2.6%	i	/	?	2.51µM*	-27.3%
COc1ccc(C(CNc2ccc(S(C)(=O)=O)cc2[N+](=O)[O-])N(C)C)cc1OC (stereo not given)	-7.2%	-12.4%	-6.4%	5.7%[46.1 µM]	3.98µM*	-3.0%[46.1 µM]
O=C(CSc1ncc2c(n1)-c1cc(Cl)ccc1N(Cc1ccccc1F)S2(=O)=O)Nc1cccc(C(F)(F)F)c1	-6.1%	-11.1%	-11.7%	-13.0%[46.1 µM]	/	/
O=c1c(S(=O)(=O)c2ccc(Cl)cc2)cn(Cc2ccc(F)cc2)c2ccc(F)cc12	-9.5%	-4.3%	-10.6%	-0.5%[46.1 µM]	/	-7.6%[46.1 µM]
CCc1nnc(NC(=O)CSc2nnc(-c3ccccc3NC(=O)c3ccccc3)o2)s1	-12.9%	i	/	-1.9%	11.2µM*	-0.7%
CCn1nnnc1SCC(=O)N(C)C1CCS(=O)(=O)C1 (stereo not given)	/	/	-7.5%	/	19.5%	/
Cc1nn(CC(=O)Nc2ccc3c(c2)OCO3)c(C)c1Cl	/	/	30.1%	/	7.3%	/
CC(O)CNCCCOc1ccc(Cl)cc1C(C)(C)C (stereo not given)	-17.6%	-18.4%	-19.8%	-15.4%	11.2µM*	?
COc1cc(C(=O)NCc2ccc3c(c2)OCO3)c([N+](=O)[O-])cc1OC	/	/	2.9%	/	8.1%	/
COc1ccc(-c2[nH]ncc2/C=C(/C#N)C(=O)NC2CCCCC2)cc1	-16.3%	-20.3%	?	?	12.6µM*	?
SMILES	Vaccinia Venus	Vaccinia mCherry	FMDV inh	Lassa entry inh	HCV inh	Marburg entry inh
Cc1ccc(CNC(=O)c2ccc(N3CCC4(CC3)CC(c3ccccc3)=NO4)c(NC(=O)c3ccc(Cl)c([N+](=O)[O-])c3)c2)cc1	0.6%	i	-4.5%	/	11.2µM*	/
Cc1cc(C)c(S(=O)(=O)Nc2ccc3c(c2)CCC3)c(C)c1	-16.3%	i	80.2%	?	11.2µM*	7.31µM*
CC(=O)c1ccc(OCC(=O)Nc2ccc(N3CCCCC3)cc2)cc1	/	/	-12.6%	/	?	/
CCn1c(-c2ccccc2F)nc2cc(C(=O)NC(c3ccccn3)C(F)(F)F)cc(NC(C)=O)c21 (stereo not given)	-6.0%	-11.2%	10.8%	/	/	/
CCCCCCc1cc2cc(-c3cn4c(n3)sc3cc(OC)ccc34)c(=O)oc2cc1O	-13.8%	-14.4%	-29.2%	16.9%[46.1 µM]	/	/
CCOc1ccc(CN2CCN(CC(O)Cn3c4ccccc4c4ccccc43)CC2)cc1 (stereo not given)	-11.9%	-3.4%	-4.5%	?	17.7%	?
CN(C)c1ccc(-c2nc(NC3CCNCC3)c3ccccc3n2)cc1	11.2µM*	11.2µM*	40.6%	/	/	/
O=C(CCCl)Nc1cc(SCCO)cc([N+](=O)[O-])c1	-8.6%	-18.9%	-6.8%	-16.2%[14.3 µM]	/	5.9%
CC(=O)C1=C(C)NC(SCC(=O)c2ccc(Cl)cc2)=C(C#N)C1c1ccco1 (stereo not given)	-10.0%	-19.7%	-20.7%	-28.6%	?	?
CCN1C(=O)C[C@H](N2CCN(c3ccc(OC)cc3)CC2)C1=O	/	/	/	/	/	10.1%
Cc1cccc(NC(=O)Nc2ccc(Oc3c(F)c(F)c(F)c(F)c3F)cc2)c1	-6.9%	i	/	11.6%	28.9%	18.1%
CN(C)CCNc1ncnc2c1sc1nc(N3CCOCC3)c3c(c12)CC(C)(C)SC3	/	/	?	?	10µM*	14.6µM*
COc1ccc(CCNC(=O)c2cc3c(=O)n4ccccc4nc3n(CCCN3CCOCC3)c2=N)cc1OC	/	/	0.0%	/	?	/
Cc1ccc(C)c(NS(=O)(=O)c2cc(C(=O)N3CCc4ccccc4C3)ccc2Cl)c1	-16.2%	-5.6%	-16.2%	-6.9%	?	-29.8%
Cc1cc(C)n(-c2nc3c(c(=O)[nH]c(=O)n3C)n2Cc2ccccc2)n1	0.4%	-10.6%	-22.2%	-21.6%	2µM*	-1.0%
O=C(NC1CCCCC1)N1CCN(C(c2ccccc2)c2ccccc2)CC1	-15.2%	-11.2%	/	13µM*	?	?
CC(C)=CCC/C(C)=C/CNC(=O)C[C@H]1C[C@H](C(=O)N2CCOCC2)[C@@]2(C)c3[nH]c4cc(CCC(=O)N(C)C)ccc4c3CCN2C1=O	-27.2%	?	-26.4%	/	?	0.3%
COc1ccccc1NC(=O)CSc1nnc(NC(=O)Nc2ccc(C)cc2)s1	-14.9%[7.34 µM]	-6.3%[7.34 µM]	-7.9%	?	/	/
Cc1c(C(C)NC(=O)c2cc(COc3cccc4cnccc34)on2)cnn1C (stereo not given)	/	/	?	/	7.08µM*	/
CCOCCOC(=O)c1[nH]c2c(c1C)C(=O)CC(c1ccc(N(C)C)cc1)C2 (stereo not given)	-25.6%	?	?	/	?	/
O=C(COc1ccccc1Cl)Nc1ccc(NC(=O)c2ccco2)cc1	-15.4%	i	-6.4%	-6.2%	-14.7%	12.0%[46.1 µM]
CCOc1ccc(NC(=O)CN(C)C(=O)Cn2cnc3c2c(=O)n(C)c(=O)n3C)cc1OCC	-5.2%	-13.0%	-21.4%	11.7%	8.8%	0.0%
COc1ccc(CN2CC[C@H]3C=CC[C@@H](C(=O)Nc4nccs4)[C@H]3C2=O)cc1OC	-21.5%	-9.0%	/	/	/	/
COc1ccccc1CN(C)C(=O)c1cccc(S(=O)(=O)N2CCCc3ccccc32)c1	-14.3%	-27.7%	7.0%	?	10µM*	-41.3%

From PubChem
